Rab9 prom act = activators of Rab9 promoter | Huh7 Rab9 promoter-luciferase reporter, luminescence, 24 h | Potency, µM (series often up to 9.22 µM), hits mostly activators | hit rate 2.8% among 320,000 | AID 485297; further: nearly all actives have a fitted effect of over 60% in size
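Luciferase signal after 10 min detection reagent at ambient indicates Rab9 promoter upregulation; stably transfected Huh7 cells were treated 24 h with compound in DMSO at 37 °C, 5% CO2.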
ELG1 genotox = genotoxicity induction in ELG1-luciferase HEK293T cells | HEK293T ELG1-luciferase reporter, luminescence, 16 h | Potency, µM (top dose mostly 46 µM), usual class: activators | hit rate 1.3% among 330,000 | AID 504466; further: nearly all actives have a fitted effect of over 60% in size
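Reporter readout depends on ELG1 protein level, which increases with genetic stress. After 16 hr compound exposure at 37 °C, luciferase activity was quantified using ONE-Glo.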
NPC1 prom act = activators of NPC1 promoter | Potency, µM (titrated, usually from 9.22 µM), actives largely listed as activators | AID 485313 | hit rate 2.4% among 320,000 | Huh7 NPC1 promoter luciferase reporter, 24 h; further: nearly all actives have a fitted effect of over 60% in size
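In 1536-well qHTS, Huh7 cells harboring an NPC1 promoter–luciferase construct received compound for 24 h; activation was quantified by luminescence following luciferase reagent addition.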
FLuc counter = inhibits or activates purified firefly luciferase, miR-21 counter-screen; hit rate 6.9% among 360,000; purified FLuc, Km substrates, luminescence inhibition; Potency, µM (highest dose often 57.5 µM), usual class: inhibitors; further: nearly all actives have a fitted effect of over 55% in size
Target sequence (P08659 whole entry, looked up): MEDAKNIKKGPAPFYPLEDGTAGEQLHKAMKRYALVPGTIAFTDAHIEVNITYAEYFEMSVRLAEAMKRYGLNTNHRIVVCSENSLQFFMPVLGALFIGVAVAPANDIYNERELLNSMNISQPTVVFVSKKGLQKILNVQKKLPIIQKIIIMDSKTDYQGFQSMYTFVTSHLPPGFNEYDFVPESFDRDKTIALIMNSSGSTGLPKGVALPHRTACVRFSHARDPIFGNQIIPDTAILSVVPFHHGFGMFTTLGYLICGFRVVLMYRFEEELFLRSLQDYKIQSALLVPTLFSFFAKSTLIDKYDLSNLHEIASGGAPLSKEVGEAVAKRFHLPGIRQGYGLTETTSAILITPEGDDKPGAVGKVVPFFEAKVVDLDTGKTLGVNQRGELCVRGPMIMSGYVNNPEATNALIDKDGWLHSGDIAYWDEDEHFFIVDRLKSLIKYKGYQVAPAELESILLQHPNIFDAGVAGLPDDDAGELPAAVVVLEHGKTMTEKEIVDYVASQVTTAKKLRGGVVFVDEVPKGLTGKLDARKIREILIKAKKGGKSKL
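Purified P. pyralis luciferase, 10 nM final, with Km-level 10 uM D-luciferin and 10 uM ATP in 50 mM Tris acetate pH 7.5, 10 mM Mg acetate, 0.01% Tween-20, 0.05% BSA; 6-point qHTS titration about 60 µM downward; luminescence read.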
Luc counter = counter-screen: inhibitors of Kinase-Glo firefly luciferase; Kinase-Glo luciferase, ATP luminescence, 8 min; hit rate 0.28% among 200,000; Potency, µM (top dose mostly 38.3 µM), most hits filed as inhibitors; Q27757; further: nearly all actives have a fitted effect of over 60% in size
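Compound is pinned into ATP-containing buffer (10 uM ATP, imidazole pH 7.2, 7 mM MgCl2). Kinase-Glo luciferase reagent is then added. Light output is recorded following an 8-min room-temperature incubation.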
SMN2 splice up = enhancers of SMN2 splice variant expression; HEK293 SMN2-luciferase splicing reporter, luminescence, 30-36 h; Potency, µM (highest dose often 46.1 µM), usual class: activators; hit rate 2.8% among 210,000; AID 1458; further: nearly all actives have a fitted effect of over 55% in size
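HEK293 cells carry an SMN2 […]–luciferase reporter in which exon 7 inclusion puts luciferase in frame. Cells were plated 10-12 h before compound addition, then incubated 30-36 h at 37C. ONE-Glo luminescence was read; sodium butyrate at 4.5 mM final served as control.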
Of the large screens only hits and unclear results are named; the others gave an inactive call. Most compounds without a hit are left out; they make up all but 7.3% or so of the library. The call rests on the fitted dose curve; in most records, active means well fitted curve in the direction sought with a large enough effect; inconclusive means small, poorly fitted or top-dose-only effect, or another doubt; inactive means no such curve, though single readings can be large; an effect the other way counts as inactive or inconclusive.

COc1ccc(-c2cc(OC)c3ccccc3n2)cc1	FLuc counter 19µM
COc1ccc(Cl)cc1C(=O)Nc1ccc2c(c1)OCO2	Rab9 prom act inconclusive, ELG1 genotox inconclusive, NPC1 prom act inconclusive, FLuc counter 24µM
COc1cccc(C(=O)Nc2ccccc2-c2nnc(-c3cccc(OC)c3)o2)c1	FLuc counter 2.7µM (no result: Rab9 prom act, ELG1 genotox, NPC1 prom act, Luc counter)
O=C(NCc1ccc(F)cc1)c1cnc(N2CCOCC2)c2ccccc12	none (no result: Rab9 prom act, ELG1 genotox, NPC1 prom act, Luc counter, SMN2 splice up)
Cc1nc(Cl)sc1C(=O)Nc1ccccc1	none
COc1ccc(/C=N/N=C2/SCC(=O)N2Cc2ccccc2)cc1	Rab9 prom act 1.3µM, ELG1 genotox inconclusive, NPC1 prom act 3.5µM, FLuc counter 4.8µM (no result: Luc counter, SMN2 splice up)
COc1ccc(CN2C(=O)CS/C2=N/N=C/c2ccccc2)cc1	ELG1 genotox inconclusive, FLuc counter 17µM (no result: Luc counter, SMN2 splice up)
COc1ccc(C(=O)Nc2ccc(-c3cn4ccsc4n3)cc2)cc1S(=O)(=O)N1CCOCC1	none
CCN(CC1CCCO1)C(=O)c1cc(COc2cc(C)c(Cl)c(C)c2)on1 (stereo unspecified)	Rab9 prom act 2.2µM, ELG1 genotox inconclusive, NPC1 prom act 3.2µM, FLuc counter 13µM (no result: Luc counter, SMN2 splice up)
COc1nc2ccc(C)cc2cc1-c1noc(-c2cccnc2)n1	none
COc1ccc(-c2noc(CNC(=O)c3ccco3)n2)cc1	none (no result: Rab9 prom act, ELG1 genotox, NPC1 prom act, Luc counter)
Cc1nc2c(C(=O)NCCC(C)C)cnn2c(C)c1Cc1c(F)cccc1Cl	none (no result: Rab9 prom act, ELG1 genotox, NPC1 prom act, Luc counter, SMN2 splice up)
CC1(C)Cc2c(sc3nc(-c4ccccc4)oc(=O)c23)CO1	FLuc counter 1.2µM, SMN2 splice up inconclusive
Cc1nn(-c2ccccc2)c(C)c1C(=O)OCC(=O)Nc1cccc(S(N)(=O)=O)c1	FLuc counter inconclusive (no result: Luc counter, SMN2 splice up)
CCc1ccc(NC(=O)Nc2ccc3c(c2)CCC3)cc1	Rab9 prom act inconclusive, ELG1 genotox inconclusive, NPC1 prom act inconclusive (no result: Luc counter, SMN2 splice up)
COC(=O)[C@@H]1O[C@@H](SCCN)[C@@H](O)[C@H](O)[C@H]1O	none (no result: Rab9 prom act, ELG1 genotox, NPC1 prom act, FLuc counter)
Cn1ccnc1SCC(=O)c1c[nH]c2ccccc12	Rab9 prom act 3.5µM, ELG1 genotox 10µM, NPC1 prom act 4µM, FLuc counter 19µM, SMN2 splice up 18µM
O=C(NC1CCCCC1)c1ccc(CS(=O)(=O)Cc2ccccc2F)o1	SMN2 splice up 10µM
COC(=O)Nc1ccc(OCc2ccccc2)cc1	Rab9 prom act 2.8µM, ELG1 genotox inconclusive, NPC1 prom act inconclusive, SMN2 splice up 13µM
c1ccc2c(c1)oc1c(Nc3ccc4c(c3)OCCO4)ncnc12	Rab9 prom act 1.58µM, NPC1 prom act inconclusive, FLuc counter 2.39µM, SMN2 splice up 2.82µM
O=C(N/N=C/c1cccc(O)c1)N/N=C/c1cccc(O)c1	FLuc counter 5.36µM (no result: Luc counter, SMN2 splice up)
Cc1ccn2cc(CCNS(=O)(=O)c3ccc4c(c3)OCCO4)nc2c1	none
O=c1cc(-c2ccc(O)cc2)oc2ccc(O)cc12	Rab9 prom act 3.55µM, NPC1 prom act inconclusive, FLuc counter 12µM, SMN2 splice up inconclusive
COc1ccc(-c2cc(=O)c3c(O)c(OC)c(OC)c(OC)c3o2)cc1	none (no result: Rab9 prom act, ELG1 genotox, NPC1 prom act, FLuc counter)
COc1ccc(/C=N/NC(=O)c2nonc2N)cc1OC	FLuc counter inconclusive (no result: Luc counter, SMN2 splice up)
O=C(c1ncc[nH]1)c1ccccc1Cl	none (no result: Luc counter, SMN2 splice up)
CCOc1ccc(NC(=O)CSc2ncc3c(n2)-c2ccccc2N(C)S3(=O)=O)cc1	none (no result: Rab9 prom act, ELG1 genotox, NPC1 prom act, Luc counter, SMN2 splice up)
Cc1ccc2ccc3cc(C(=O)N4CCN(c5ccccc5)CC4)nc3c2[nH]1	none (no result: Rab9 prom act, ELG1 genotox, NPC1 prom act, Luc counter, SMN2 splice up)
O=C(NCC(c1ccco1)S(=O)(=O)c1ccc(Cl)cc1)c1ccccc1F (stereo unspecified)	none (no result: Rab9 prom act, ELG1 genotox, NPC1 prom act, Luc counter, SMN2 splice up)
CCCCN1CSC(=S)N(Cc2ccccc2)C1	none (no result: Rab9 prom act, ELG1 genotox, NPC1 prom act, FLuc counter)
CCCNC(=O)c1cnc2sc(N3CCCCCC3)nn2c1=O	none (no result: Rab9 prom act, ELG1 genotox, NPC1 prom act, Luc counter, SMN2 splice up)
O=C(Nc1ccc(Cl)cc1)c1ccc2nsnc2c1	Rab9 prom act 4µM, NPC1 prom act 2.5µM, FLuc counter inconclusive, SMN2 splice up 11µM
